Experimental data reported in PubChem BioAssay AID1259343 (VanderVen Lab, College of Veterinary Medicine, Cornell …, 2017).
Screen size: about 6,200 compounds; about 2,900 (47%) were called active. Rule as the data show it: active = inhibition above about 50%; inactive = the rest. The set was probably picked from earlier hits. This is one part of the list.

assay: Mycobacterium tuberculosis growth inhibition, primary screen (AID 1259343); conditions: inhibition: at 10 µM, stronger effect = higher value; outcome: 10 uM

Row | SMILES | inhibition
1 | O=[N+]([O-])c1cc(Cl)ccc1Oc1ccc2ccccc2c1 | 77.2% (active)
2 | Cc1nc(-n2nc(-c3cccs3)cc2NC(=O)C2CC2)[nH]c(=O)c1C | -19.4% (inactive)
3 | O=C(NCCc1c[nH]c2ccccc12)c1cn(Cc2ccccc2Cl)nn1 | 21.3% (inactive)
4 | O=C(CCc1ccc(O)cc1)c1c(O)cc(O)cc1O | 93.3% (active)
5 | CCc1ccccc1Nc1nnc(SCC(=O)NC(C)C)s1 | 102% (active)
6 | CC1(C)C2CCC1(C)C(Nc1ncnc3sccc13)C2 (stereo not given) | 41.4% (inactive)
7 | O=C(O)c1cc2c(ccc3cc(Br)ccc32)oc1=O | 47.8% (inactive)
8 | CCCc1nc2sc3c(NCCN(C)C)ncnc3c2c2c1CCCC2 | -36.3% (inactive)
9 | CCN(C)c1cc(N2CCN(Cc3cc4ccccc4n3C)CC2)ncn1 | 49.3% (inactive)
10 | CSc1ccc(-c2nc(CN3CCN(c4cnccn4)CC3)c(C)o2)cc1 | inactive
11 | COc1ccc(N2C(=O)C3N=NN(Cc4cccc(C)c4)C3C2=O)cc1Cl (stereo not given) | 79.6% (active)
12 | Cn1c(COc2cccc3ccccc23)nc2ccccc21 | -3.53% (inactive)
13 | CC(C)CNC(=O)c1cn(Cc2ccc(F)cc2)nc1OCc1ccc(F)cc1 | 13.6% (inactive)
14 | CCOc1ccc(-c2ccnc(N3CCN(C(=O)C(=O)OC)CC3)n2)cc1 | 53.2% (active)
15 | OC1(c2ccccc2)CC(=NC2=NN(c3ccccc3)CC2)C=C1c1ccccc1 (stereo not given) | 84% (active)
16 | Cc1nc(-c2cccs2)cc([C@H]2CN3CC[C@H]2C[C@@H]3CNC(=O)Nc2cccc(C(F)(F)F)c2)n1 | 53.2% (active)
17 | C(=Nc1ccc(C23CC4CC(CC(C4)C2)C3)cc1)c1cccnc1 | 7.01% (inactive)
18 | Cc1cc(NC(=O)C2c3ccccc3Oc3ccccc32)n(-c2nc3c(c(=O)[nH]2)CCC3)n1 | -27.3% (inactive)
19 | c1ccc(Cc2nnc(SCc3cccc4ccccc34)o2)cc1 | 4.35% (inactive)
20 | OCC1(Cc2ccccc2C(F)(F)F)CCN(c2ccc(Cl)cn2)CC1 | 8.01% (inactive)
21 | O=C(O)c1cc(-c2cccs2)nn1-c1ccc(Cl)c(Cl)c1 | 51.3% (active)
22 | CCc1cc(=O)[nH]c(-n2nc(C)cc2NC(=O)c2ccc([N+](=O)[O-])cc2)n1 | 101% (active)

Row | SMILES | inhibition
23 | CCc1cc(=O)[nH]c(-n2nc(C)cc2NC(=O)c2ccc3ccccc3c2)n1 | 101% (active)
24 | COc1cc(=C2C=c3ccccc3=N2)[nH]/c1=C\c1[nH]c(C)cc1C | -5.42% (inactive)
25 | COCC(Nc1ncc(Br)cn1)c1ccc(C)o1 (stereo not given) | 38.8% (inactive)
26 | O=C(CCS(=O)(=O)c1ccccc1F)Nc1ccc(I)cc1 | 80.2% (active)
27 | COc1cc(C)ccc1OCCCOc1ccc([N+](=O)[O-])cc1 | 41.8% (inactive)
28 | CCSc1nnc(NC(=O)Cc2ccccc2Cl)s1 | 95.5% (active)
29 | COc1cc(C(=O)C(C#N)C(=O)CC(C)(C)C)ccc1C (stereo not given) | 101% (active)
30 | O=C(Nc1ccc(Oc2ccccc2F)cc1)C1CCN(C2Cc3ccccc3C2)CC1 | 91.6% (active)
31 | Cc1ccc(-c2noc(CN3CCCc4ccccc43)n2)cc1 | 101% (active)
32 | CN(c1ccccc1)S(=O)(=O)c1cccc(NC(=O)C2CC2)c1 | 95% (active)
33 | O=C(Nc1cccc2cccnc12)N1CCCC1C1CCCC1 (stereo not given) | 27.2% (inactive)
34 | CCOC(=O)C1=C(C)N(c2ccc3c(c2)OCCO3)C(=S)NC1c1cccc(F)c1 (stereo not given) | 1.48% (inactive)
35 | C=CCNC(=S)NN=C1C=C(C)CC(C)(C)C1 | 103% (active)
36 | Cc1ccc(Cl)c2sc(N3CCNCC3)nc12 | 100% (active)
37 | CCCCCCNC(=O)Nc1ccc(S(=O)(=O)Nc2ccc(CCNC[C@H](O)COc3ccc(O)cc3)cc2)cc1 | 18.9% (inactive)
38 | OC[C@@H](O)CN(CCC(F)(F)F)c1nc(-c2ccccn2)nc2c1CCC2 | -1.45% (inactive)
39 | CC(=NNC(=O)COc1ccc(F)cc1)c1ccc2c(c1)Nc1ccccc1S2 | 16% (inactive)
40 | CCOC(=O)c1c(C)[nH]c(C(=O)OCC(=O)C23CC4CC(CC(C4)C2)C3)c1C | -59.8% (inactive)
41 | CCCCOC(=O)c1ccc(Nc2ncnc3c2nnn3C)cc1 | 9.62% (inactive)
42 | CCc1ccc(-c2nc(C)c(C(=O)Nc3ccc(OC)nc3)s2)cc1 | 42.7% (inactive)
43 | COc1ccc(-c2noc(CN3CCCC(OCc4ccccn4)C3)n2)cc1 (stereo not given) | 50.2% (active)
44 | Cc1cc(N2CCCC2)ccc1NC(=O)c1cccc(NC(=O)OC(C)(C)C)c1 | 20.1% (inactive)

Row | SMILES | inhibition
45 | Cc1ccc(Sc2cncc3sc(C(N)=O)cc23)cc1 | 68% (active)
46 | CN(C)CCCNc1cc(C(C)(C)C)nc2c(-c3ccccc3)cnn12 | 74% (active)
47 | COc1cc(OC)nc(Nc2nc(C(N)Cc3ccc(Cl)cc3)cs2)n1 (stereo not given) | 93.6% (active)
48 | COc1cc(C2=NC(=Cc3ccc(N4CCOCC4)s3)C(=O)O2)cc(OC)c1OC | 79.7% (active)
49 | O=C(O)c1ccc(Oc2cc(Cl)ccc2Cl)cc1 | 45.5% (inactive)
50 | CCC(CO)NC(=S)N=P(c1ccccc1)(N(CC)CC)N(CC)CC (stereo not given) | 81.6% (active)
51 | O=C(Nc1ccc(Cl)cc1)N1CCC1c1ccccc1F (stereo not given) | -6.67% (inactive)
52 | CCOc1ccc(/C=N\Nc2nc(-c3ccc(OC)c(OC)c3)cs2)cc1 | 79.8% (active)
53 | Cc1ccc(C)c(C=c2sc(=CC(=O)C(C)(C)C)[nH]c2=O)c1 | inactive
54 | Cc1cccc(-c2ccc(NC(=O)C3CCN(C(=O)CC4CCCC4)CC3)cc2)c1 | 89.3% (active)
55 | S=c1[nH]c(-c2ccccc2)c(-c2ccccc2)[nH]1 | 18.6% (inactive)
56 | Brc1ccccc1-c1csc(=Nc2cccnc2)n1C1CC1 | 36.9% (inactive)
57 | Cc1nn(-c2ccccc2)c2[nH]cc(C(=O)NCc3ccccc3)c(=O)c12 | 51.6% (active)
58 | COc1ccc(-c2csc(C(O)c3cccc(Cl)c3)n2)cn1 (stereo not given) | 40.1% (inactive)
59 | Nc1[nH]n(-c2ccccc2)c(=O)c1N=Nc1cccc2ccccc12 | 56.7% (active)
60 | Cc1cccc(OCC(=O)NC(C)c2cc3ccccc3o2)c1C (stereo not given) | 83.5% (active)
61 | CCSc1nc2c(c(C3CC=CCC3)c1C#N)CCC2 (stereo not given) | 45.2% (inactive)
62 | O=C(N=C1N=C2C=CC(Br)=CN2Cc2ccccc21)c1ccccn1 | 10.5% (inactive)
63 | c1ccc(-c2nc3cc4ccccc4cc3[nH]2)nc1 | 17.5% (inactive)
64 | O=C(NNC(=O)C1COc2ccccc2O1)c1cccc(C(F)(F)F)c1 (stereo not given) | -52.4% (inactive)
65 | c1ccc(COC2CCN(CCOc3ccccc3)CC2)cc1 | 50.1% (active)
